Source: PubChem BioAssay AID652067 (The Scripps Research Institute Molecular Screening Center, 2013)
In all, about 370,000 compounds went through this assay and about 5,400 (1.5%) were called active. Only a selection was taken, and actives are over-represented in it overall. A number with no mark means an inactive call.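 The calls were made as follows: active = activation above the mean of all tested compounds plus 3 SD (cut at about 5.5% in these data); inactive = the rest.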

System: DAF-12 nuclear receptor (Haemonchus contortus)
Test: hcDAF-12 driven luciferase reporter activation – cell-based, luminescence, HEK293, lit1-tk-luc reporter, primary screen (AID 652067);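 also: 100% = response to 3 µM Δ7-dafachronic acid high control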
Conditions: HEK293 hcDAF-12 lit1-tk-luc reporter, at 6.8 µM, active compounds read high, 0% DMSO, 100% Δ7-dafachronic acid

SMILES	activation
CCOC(=O)C1CCN(C(=O)C(C)(C)NC(=O)Nc2ccc(F)c(F)c2)CC1	-0.52%
CC1=C(N2CCN(c3ncccn3)CC2)CCC1=O	-1.78%
O=S1(=O)c2c(cccc2N2CCCC2)O[C@H](COCc2ccccc2)CN1C1CC1	-1.28%
CCOC(=O)[C@@]12CN(C(=O)OC(C)(C)C)CC=C1N(Cc1ccc(OC)cc1)C(=O)[C@H]2CC(=O)NCc1ccc(OC)c(OC)c1	-1.83%
O=C(Oc1ccc([N+](=O)[O-])cc1)c1ccc2ccccc2n1	8.61% (active)
COc1cccc(N(C(=O)CNC(=O)c2ccco2)C(C(=O)NC2CCCCC2)c2cccnc2)c1 (stereo not drawn)	-0.65%
COc1ccc(C(=O)C[n+]2ccc(C)cc2)cc1	6.64% (active)
C/C(=N/OC(=O)c1cccc(C(F)(F)F)c1)c1cnccn1	-0.26%
COC(=O)CC1CCc2cc(C)cc(C(CC(C)C)NC(=O)[C@H](CC(C)C)NC(=O)OCc3ccccc3)c2O1 (stereo partly drawn)	-1.44%
C/C(=N\OC(=O)c1ccccc1)c1c(C)nc2cc(C)ccn12	-1.05%
C=CCN=C1NC(c2ccccc2)C(C(=O)OC)=C(C)N1Cc1ccc(C(F)(F)F)cc1 (stereo not drawn)	0.87%
Cc1cc(O)c(C(=O)/C=C/c2c(F)c(F)c(F)c(F)c2F)c(=O)o1	8.11% (active)
COC(=O)C1(S(=O)(=O)C2(C(=O)OC)CCCC2)CCCC1	-1.17%
COc1ccc(C=C(C#N)C#N)c(CSc2ccccn2)c1	-0.83%
O=C(OCC(=O)N1CCOCC1)c1ccc2ccccc2c1	0.31%
COc1cc(NC(=O)C2CCCN(S(=O)(=O)c3ccc(C(C)(C)C)cc3)C2)cc(OC)c1 (stereo not drawn)	-1.6%
CC1=C(C)CC(C(=O)NC(C)CCc2ccccc2)C(C(=O)O)C1 (stereo not drawn)	-2.02%
CC1CCCCC1NC(=O)Cn1c(=O)cnc2ccccc21 (stereo not drawn)	0.69%
O=C(/C=C/c1cnc2ccccc2n1)NC1CCCCCC1	8.85% (active)
O=C(OCC#CCSc1nnc(-c2ccco2)o1)c1ccc(F)cc1	-1.32%
CC(C)(C)c1ccc(CSc2nnc(-c3cccs3)o2)cc1	1.61%
O=C(NC1CCC1)c1ccc(C#Cc2cccc(F)c2)c[n+]1[O-]	1.33%
CC(c1c[nH]c2ccccc12)c1c(-c2ccccc2)n(C)c2ccccc12 (stereo not drawn)	3.35%
